# Measured values from publication PMC7862700, “An all-to-all approach to the identification of sequence-specific readers for epigenetic DNA modifications on cytosine”.
# Key:
# Test in all cases: DAPPL (digital affinity profiling via proximity ligation, sequencing); 10 mM Tris-HCl pH 7.5, 50 mM NaCl, 1 mM DTT, 4% glycerol, room temperature, 30 min; GST-TFs on glutathione beads, 16-mer random dsDNA library, 0.1% formaldehyde crosslink after washing; high values mean tight binding
# [1] = target: T1, FEV (Homo sapiens, UniProt Q99581 1-238); details: protein: recombinant; tags: N-terminal GST; dsDNA, one strand shown
# T1 sequence: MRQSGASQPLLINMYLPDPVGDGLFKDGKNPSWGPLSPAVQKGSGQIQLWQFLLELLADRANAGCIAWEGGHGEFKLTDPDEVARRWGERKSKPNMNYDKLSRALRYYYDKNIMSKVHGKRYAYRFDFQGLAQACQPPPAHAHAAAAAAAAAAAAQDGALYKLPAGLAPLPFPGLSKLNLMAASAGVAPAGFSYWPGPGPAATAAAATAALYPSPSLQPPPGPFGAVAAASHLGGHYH
# Outline: (§1)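 Each value of binding signal is a hexamer's read frequency for a factor divided by the same hexamer's frequency in the tag-only sample. Barcoded, bead-captured GST fusions of human transcription factors made in yeast were pooled with that sample and incubated with 200 nmole of a random double-stranded 16-mer DNA library in Tris/NaCl/DTT/glycerol buffer at room temperature for 30 min. Washing, 0.1% formaldehyde crosslinking, proximity ligation, PCR and Illumina NextSeq500 sequencing followed.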
# [2] = target: ETV5 (Homo sapiens, UniProt P41161 1-510); details: protein: recombinant; tags: N-terminal GST; dsDNA, one strand shown
# Outline: as §1
# [3] = target: HSF1 (Homo sapiens, UniProt Q00613 1-529); details: protein: recombinant; tags: N-terminal GST; chain copies: 3; dsDNA, one strand shown
# Outline: as §1
# [4] = target: T2, SPIC (Homo sapiens, UniProt Q8N5J4 1-248); details: protein: recombinant; tags: N-terminal GST; dsDNA, one strand shown
# T2 sequence: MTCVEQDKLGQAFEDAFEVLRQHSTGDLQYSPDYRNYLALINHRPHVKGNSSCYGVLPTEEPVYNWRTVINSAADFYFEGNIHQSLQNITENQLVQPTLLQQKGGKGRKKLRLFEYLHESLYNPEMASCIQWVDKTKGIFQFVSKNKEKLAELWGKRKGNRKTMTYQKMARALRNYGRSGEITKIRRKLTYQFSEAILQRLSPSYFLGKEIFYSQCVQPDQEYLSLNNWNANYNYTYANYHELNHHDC
# Outline: as §1
# [5] = target: ELF4 (Homo sapiens, UniProt Q99607 1-663); details: protein: recombinant; tags: N-terminal GST; dsDNA, one strand shown
# Outline: as §1
# [6] = target: T3, ELK4 (Homo sapiens, UniProt P28324-2 1-405); details: protein: recombinant; tags: N-terminal GST; dsDNA, one strand shown
# T3 sequence: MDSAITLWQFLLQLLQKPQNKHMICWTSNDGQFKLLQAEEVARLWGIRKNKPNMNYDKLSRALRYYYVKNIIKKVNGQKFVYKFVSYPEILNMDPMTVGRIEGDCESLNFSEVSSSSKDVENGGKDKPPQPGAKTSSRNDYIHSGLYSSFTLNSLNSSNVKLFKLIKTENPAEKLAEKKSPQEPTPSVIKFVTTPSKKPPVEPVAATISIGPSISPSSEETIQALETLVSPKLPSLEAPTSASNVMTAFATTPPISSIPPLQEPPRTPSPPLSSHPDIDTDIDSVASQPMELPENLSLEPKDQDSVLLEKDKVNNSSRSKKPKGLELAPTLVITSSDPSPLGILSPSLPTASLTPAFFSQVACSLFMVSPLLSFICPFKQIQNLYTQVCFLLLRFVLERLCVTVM
# Outline: as §1
# [7] = target: T4, ETV2 (Homo sapiens, UniProt O00321 1-342); details: protein: recombinant; tags: N-terminal GST; dsDNA, one strand shown
# T4 sequence: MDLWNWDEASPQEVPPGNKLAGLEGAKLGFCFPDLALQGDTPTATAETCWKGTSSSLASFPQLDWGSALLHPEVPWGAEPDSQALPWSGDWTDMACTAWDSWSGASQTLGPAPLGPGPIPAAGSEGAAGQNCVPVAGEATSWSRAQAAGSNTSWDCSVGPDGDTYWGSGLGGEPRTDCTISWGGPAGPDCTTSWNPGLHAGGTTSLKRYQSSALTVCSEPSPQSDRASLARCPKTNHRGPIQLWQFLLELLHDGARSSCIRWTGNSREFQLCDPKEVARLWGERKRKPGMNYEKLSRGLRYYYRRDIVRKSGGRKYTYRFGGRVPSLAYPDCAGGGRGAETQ
# Outline: as §1
# [8] = target: T5, ELF3 (Homo sapiens, UniProt P78545 1-371); details: protein: recombinant; tags: N-terminal GST; dsDNA, one strand shown
# T5 sequence: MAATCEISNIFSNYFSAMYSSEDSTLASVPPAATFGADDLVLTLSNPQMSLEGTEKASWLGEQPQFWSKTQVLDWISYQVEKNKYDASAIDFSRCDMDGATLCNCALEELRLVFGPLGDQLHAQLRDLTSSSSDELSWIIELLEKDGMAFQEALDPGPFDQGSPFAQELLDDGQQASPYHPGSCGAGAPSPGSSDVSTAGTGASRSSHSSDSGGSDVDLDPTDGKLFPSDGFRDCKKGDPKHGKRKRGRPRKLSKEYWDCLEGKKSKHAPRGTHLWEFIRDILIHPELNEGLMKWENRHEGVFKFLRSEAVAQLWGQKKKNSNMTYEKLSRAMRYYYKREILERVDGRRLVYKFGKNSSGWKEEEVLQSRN
# Outline: as §1
# [9] = target: CRX (Homo sapiens, UniProt O43186 1-299); details: protein: recombinant; tags: N-terminal GST; dsDNA, one strand shown
# Outline: as §1
# [10] = target: ETV1 (Homo sapiens, UniProt P50549 1-477); details: protein: recombinant; tags: N-terminal GST; dsDNA, one strand shown
# Outline: as §1
# [11] = target: T6, ERF (Homo sapiens, UniProt P50548 1-548); details: protein: recombinant; tags: N-terminal GST; dsDNA, one strand shown
# T6 sequence: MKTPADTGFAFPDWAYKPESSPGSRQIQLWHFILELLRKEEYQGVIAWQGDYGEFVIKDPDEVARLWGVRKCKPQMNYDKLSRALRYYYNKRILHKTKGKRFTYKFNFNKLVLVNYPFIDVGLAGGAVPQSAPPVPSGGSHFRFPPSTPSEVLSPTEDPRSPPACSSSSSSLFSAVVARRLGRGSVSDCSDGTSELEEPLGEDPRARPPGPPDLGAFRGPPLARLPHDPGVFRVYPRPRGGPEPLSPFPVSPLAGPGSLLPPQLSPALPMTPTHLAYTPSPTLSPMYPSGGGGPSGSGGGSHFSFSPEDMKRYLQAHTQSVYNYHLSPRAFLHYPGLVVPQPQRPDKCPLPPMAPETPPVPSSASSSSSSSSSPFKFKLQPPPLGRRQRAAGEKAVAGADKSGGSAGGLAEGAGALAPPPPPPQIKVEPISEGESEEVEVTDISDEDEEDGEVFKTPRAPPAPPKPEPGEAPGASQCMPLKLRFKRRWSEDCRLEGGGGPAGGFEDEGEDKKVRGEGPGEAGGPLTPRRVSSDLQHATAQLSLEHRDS
# Outline: as §1
# [12] = target: T7, ETV3L (Homo sapiens, UniProt Q6ZN32 1-361); details: protein: recombinant; tags: N-terminal GST; dsDNA, one strand shown
# T7 sequence: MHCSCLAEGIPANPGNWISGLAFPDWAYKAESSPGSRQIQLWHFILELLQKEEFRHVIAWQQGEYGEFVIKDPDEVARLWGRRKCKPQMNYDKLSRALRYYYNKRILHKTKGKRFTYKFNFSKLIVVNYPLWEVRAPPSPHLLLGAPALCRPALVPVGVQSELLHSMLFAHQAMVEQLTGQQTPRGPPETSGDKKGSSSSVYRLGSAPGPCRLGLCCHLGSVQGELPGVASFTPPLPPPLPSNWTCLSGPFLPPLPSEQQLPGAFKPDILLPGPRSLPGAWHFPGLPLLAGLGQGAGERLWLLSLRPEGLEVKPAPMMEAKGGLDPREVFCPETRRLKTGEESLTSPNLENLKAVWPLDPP
# Outline: as §1
# [13] = target: T8, ETS2 (Homo sapiens, UniProt P15036 1-469); details: protein: recombinant; tags: N-terminal GST; dsDNA, one strand shown
# T8 sequence: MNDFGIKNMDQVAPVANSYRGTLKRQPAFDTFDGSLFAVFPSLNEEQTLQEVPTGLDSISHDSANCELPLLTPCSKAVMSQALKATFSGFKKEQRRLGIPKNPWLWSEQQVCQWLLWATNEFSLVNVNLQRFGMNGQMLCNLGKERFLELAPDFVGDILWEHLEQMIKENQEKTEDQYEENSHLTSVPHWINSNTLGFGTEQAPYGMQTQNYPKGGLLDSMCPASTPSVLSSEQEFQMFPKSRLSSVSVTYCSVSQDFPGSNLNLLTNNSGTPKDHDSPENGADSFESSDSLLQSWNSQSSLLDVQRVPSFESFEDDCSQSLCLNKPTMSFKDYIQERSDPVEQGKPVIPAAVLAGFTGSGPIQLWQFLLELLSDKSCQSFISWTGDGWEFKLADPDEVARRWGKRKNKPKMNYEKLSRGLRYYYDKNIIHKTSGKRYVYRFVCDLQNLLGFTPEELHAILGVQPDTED
# Outline: as §1
# [14] = target: T9, SPDEF (Homo sapiens, UniProt O95238 1-335); details: protein: recombinant; tags: N-terminal GST; dsDNA, one strand shown
# T9 sequence: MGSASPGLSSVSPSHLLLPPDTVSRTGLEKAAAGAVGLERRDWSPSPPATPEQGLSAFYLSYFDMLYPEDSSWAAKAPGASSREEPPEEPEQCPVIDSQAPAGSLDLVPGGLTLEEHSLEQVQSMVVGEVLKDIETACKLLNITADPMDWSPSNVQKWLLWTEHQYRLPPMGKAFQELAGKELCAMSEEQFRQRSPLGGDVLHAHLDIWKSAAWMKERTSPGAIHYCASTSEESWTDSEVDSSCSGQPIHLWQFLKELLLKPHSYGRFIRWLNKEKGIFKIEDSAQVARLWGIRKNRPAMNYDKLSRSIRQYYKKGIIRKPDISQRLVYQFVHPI
# Outline: as §1
# [15] = target: T10, ETV7 (Homo sapiens, UniProt Q9Y603 1-341); details: protein: recombinant; tags: N-terminal GST; dsDNA, one strand shown
# T10 sequence: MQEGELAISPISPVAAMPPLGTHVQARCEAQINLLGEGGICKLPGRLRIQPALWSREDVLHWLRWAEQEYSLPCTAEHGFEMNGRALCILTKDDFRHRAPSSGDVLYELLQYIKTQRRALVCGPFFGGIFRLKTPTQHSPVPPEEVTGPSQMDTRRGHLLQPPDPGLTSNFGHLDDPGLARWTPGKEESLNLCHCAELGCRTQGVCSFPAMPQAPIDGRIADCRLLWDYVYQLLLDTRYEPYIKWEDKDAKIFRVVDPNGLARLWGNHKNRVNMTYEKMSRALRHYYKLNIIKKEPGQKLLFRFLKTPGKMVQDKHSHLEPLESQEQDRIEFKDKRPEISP
# Outline: as §1
# [16] = target: T11, ELF5 (Homo sapiens, UniProt Q9UKW6-2 1-255); details: protein: recombinant; tags: N-terminal GST; dsDNA, one strand shown
# T11 sequence: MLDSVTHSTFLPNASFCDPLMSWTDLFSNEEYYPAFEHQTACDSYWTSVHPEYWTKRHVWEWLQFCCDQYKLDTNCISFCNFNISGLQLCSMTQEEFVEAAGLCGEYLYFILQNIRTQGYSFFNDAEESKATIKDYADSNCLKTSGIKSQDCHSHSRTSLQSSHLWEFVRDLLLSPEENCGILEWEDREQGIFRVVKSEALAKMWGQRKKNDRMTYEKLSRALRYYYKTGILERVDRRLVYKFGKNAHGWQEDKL
# Outline: as §1
# [17] = target: T12, ETV3 (Homo sapiens, UniProt P41162-2 1-143); details: protein: recombinant; tags: N-terminal GST; dsDNA, one strand shown
# T12 sequence: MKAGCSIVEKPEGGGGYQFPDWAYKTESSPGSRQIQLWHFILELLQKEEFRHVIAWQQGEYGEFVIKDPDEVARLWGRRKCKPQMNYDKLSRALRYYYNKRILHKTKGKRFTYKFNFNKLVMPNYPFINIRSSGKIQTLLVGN
# Outline: as §1
# [18] = target: ETV6 (Homo sapiens, UniProt P41212 1-452); details: protein: recombinant; tags: N-terminal GST; dsDNA, one strand shown
# Outline: as §1
# Chain of ETV6 (P41212 whole entry): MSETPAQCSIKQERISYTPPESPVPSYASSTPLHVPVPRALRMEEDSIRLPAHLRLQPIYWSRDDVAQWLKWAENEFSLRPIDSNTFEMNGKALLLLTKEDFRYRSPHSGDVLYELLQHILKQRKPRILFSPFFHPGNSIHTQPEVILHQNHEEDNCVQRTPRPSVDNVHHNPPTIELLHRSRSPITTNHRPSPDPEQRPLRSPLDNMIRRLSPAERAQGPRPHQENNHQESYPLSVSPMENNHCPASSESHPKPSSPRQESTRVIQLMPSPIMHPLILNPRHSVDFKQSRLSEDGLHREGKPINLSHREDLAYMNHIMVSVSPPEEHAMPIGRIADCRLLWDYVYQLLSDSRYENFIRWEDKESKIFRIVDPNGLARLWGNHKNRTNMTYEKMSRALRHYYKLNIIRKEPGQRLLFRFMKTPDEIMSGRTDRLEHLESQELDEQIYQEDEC
# Chain of CRX (O43186 whole entry): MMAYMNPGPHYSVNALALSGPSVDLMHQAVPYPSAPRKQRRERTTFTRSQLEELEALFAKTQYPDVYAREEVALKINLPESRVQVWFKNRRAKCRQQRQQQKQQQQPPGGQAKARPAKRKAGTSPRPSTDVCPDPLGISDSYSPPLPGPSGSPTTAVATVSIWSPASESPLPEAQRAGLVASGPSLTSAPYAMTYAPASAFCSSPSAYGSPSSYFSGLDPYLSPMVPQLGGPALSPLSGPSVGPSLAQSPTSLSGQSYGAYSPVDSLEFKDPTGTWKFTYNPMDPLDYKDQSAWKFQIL
# Chain of ETV5 (P41161 whole entry): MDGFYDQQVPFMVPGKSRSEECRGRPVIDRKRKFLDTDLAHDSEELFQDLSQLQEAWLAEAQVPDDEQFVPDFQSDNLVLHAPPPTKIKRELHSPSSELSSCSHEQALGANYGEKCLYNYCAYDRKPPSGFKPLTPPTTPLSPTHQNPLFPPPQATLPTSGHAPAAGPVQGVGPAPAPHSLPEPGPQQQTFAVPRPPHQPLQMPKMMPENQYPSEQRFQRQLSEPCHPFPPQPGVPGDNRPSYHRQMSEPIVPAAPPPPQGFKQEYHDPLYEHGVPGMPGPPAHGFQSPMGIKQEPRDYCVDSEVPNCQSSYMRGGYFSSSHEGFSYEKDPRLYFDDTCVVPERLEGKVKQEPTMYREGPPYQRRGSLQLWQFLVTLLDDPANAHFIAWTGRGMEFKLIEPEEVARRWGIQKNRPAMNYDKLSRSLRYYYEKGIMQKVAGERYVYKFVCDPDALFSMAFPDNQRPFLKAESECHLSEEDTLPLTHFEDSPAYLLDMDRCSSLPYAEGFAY
# Chain of ETV1 (P50549 whole entry): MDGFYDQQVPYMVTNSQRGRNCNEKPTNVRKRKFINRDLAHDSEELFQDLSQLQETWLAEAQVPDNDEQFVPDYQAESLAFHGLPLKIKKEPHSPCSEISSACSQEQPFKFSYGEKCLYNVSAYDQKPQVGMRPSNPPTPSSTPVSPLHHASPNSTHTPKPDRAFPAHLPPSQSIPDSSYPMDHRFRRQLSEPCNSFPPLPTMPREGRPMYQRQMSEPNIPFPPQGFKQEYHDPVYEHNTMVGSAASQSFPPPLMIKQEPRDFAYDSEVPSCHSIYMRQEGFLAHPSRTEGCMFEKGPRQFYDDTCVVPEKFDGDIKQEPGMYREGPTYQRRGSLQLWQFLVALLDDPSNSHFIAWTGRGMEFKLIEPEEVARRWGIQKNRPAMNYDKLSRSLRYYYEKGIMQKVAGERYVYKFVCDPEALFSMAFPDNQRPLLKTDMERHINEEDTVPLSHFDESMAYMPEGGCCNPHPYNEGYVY
# Chain of ELF4 (Q99607 whole entry): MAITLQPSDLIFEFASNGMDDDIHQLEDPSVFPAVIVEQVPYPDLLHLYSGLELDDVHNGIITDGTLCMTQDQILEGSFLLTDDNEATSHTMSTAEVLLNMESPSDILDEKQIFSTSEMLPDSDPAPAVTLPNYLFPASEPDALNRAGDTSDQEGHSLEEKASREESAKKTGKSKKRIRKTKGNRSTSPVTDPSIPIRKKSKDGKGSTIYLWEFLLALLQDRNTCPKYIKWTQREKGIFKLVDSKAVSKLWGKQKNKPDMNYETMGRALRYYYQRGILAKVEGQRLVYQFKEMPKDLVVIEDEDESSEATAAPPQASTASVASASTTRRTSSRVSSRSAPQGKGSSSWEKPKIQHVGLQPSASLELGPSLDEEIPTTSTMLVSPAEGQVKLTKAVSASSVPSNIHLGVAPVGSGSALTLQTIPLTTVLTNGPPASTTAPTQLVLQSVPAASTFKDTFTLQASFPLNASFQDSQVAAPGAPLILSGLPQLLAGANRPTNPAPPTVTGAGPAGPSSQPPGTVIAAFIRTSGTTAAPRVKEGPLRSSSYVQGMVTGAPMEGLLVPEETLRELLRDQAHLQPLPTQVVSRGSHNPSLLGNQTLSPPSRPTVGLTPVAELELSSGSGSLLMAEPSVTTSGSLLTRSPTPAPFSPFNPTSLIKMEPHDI
# Chain of HSF1 (Q00613 whole entry): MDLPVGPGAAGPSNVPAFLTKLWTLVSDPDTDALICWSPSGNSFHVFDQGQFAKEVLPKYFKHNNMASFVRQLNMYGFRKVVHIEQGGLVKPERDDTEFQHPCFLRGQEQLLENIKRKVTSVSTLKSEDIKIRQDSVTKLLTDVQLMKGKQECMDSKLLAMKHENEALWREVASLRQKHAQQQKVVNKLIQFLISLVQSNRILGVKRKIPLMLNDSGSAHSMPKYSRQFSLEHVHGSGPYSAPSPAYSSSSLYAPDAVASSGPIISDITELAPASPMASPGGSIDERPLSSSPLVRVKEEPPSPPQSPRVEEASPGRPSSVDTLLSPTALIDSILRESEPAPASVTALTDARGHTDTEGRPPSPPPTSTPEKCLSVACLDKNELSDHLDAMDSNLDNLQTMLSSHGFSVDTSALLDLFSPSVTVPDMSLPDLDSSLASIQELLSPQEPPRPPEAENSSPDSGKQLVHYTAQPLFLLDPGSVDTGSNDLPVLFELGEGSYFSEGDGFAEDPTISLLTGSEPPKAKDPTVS
sequence,measurement,setting,value
CCCCAT,binding signal,[1],"1.2 fold enrichment (6-mer frequency, TF over GST control)"
same,binding signal,[2],"1.34 fold enrichment (6-mer frequency, TF over GST control)"
same,binding signal,[3],"1.1 fold enrichment (6-mer frequency, TF over GST control)"
same,binding signal,[4],"1.41 fold enrichment (6-mer frequency, TF over GST control)"
same,binding signal,[5],"1.34 fold enrichment (6-mer frequency, TF over GST control)"
same,binding signal,[6],"1.22 fold enrichment (6-mer frequency, TF over GST control)"
same,binding signal,[7],"1.52 fold enrichment (6-mer frequency, TF over GST control)"
same,binding signal,[8],"1.16 fold enrichment (6-mer frequency, TF over GST control)"
same,binding signal,[9],"1.15 fold enrichment (6-mer frequency, TF over GST control)"
same,binding signal,[10],"1.37 fold enrichment (6-mer frequency, TF over GST control)"
same,binding signal,[11],"1.16 fold enrichment (6-mer frequency, TF over GST control)"
same,binding signal,[12],"1.29 fold enrichment (6-mer frequency, TF over GST control)"
same,binding signal,[13],"1.32 fold enrichment (6-mer frequency, TF over GST control)"
same,binding signal,[14],"1.3 fold enrichment (6-mer frequency, TF over GST control)"
same,binding signal,[15],"1.19 fold enrichment (6-mer frequency, TF over GST control)"
same,binding signal,[16],"1.39 fold enrichment (6-mer frequency, TF over GST control)"
same,binding signal,[17],"1.31 fold enrichment (6-mer frequency, TF over GST control)"
same,binding signal,[18],"1.25 fold enrichment (6-mer frequency, TF over GST control)"
